Screening data as filed in PubChem.
Only some compounds are listed: those with a hit (about 1.9% of all), similar ones and a draw of the others.
PG9 binder – binds the HIV-1 gp120 antibody PG9; AID 624416; TR-FRET gp120-PG9 antibody binding; 360,000 compounds, 0.43% hits; inhibition, % at 6.7 µM; in the data active means inhibition above about 8.5%
p47phox inh – inhibitors of human p47phox binding | P14598 | p47phox/p22phox peptide binding, fluorescence polarization, 2 h | inhibition, % at 24.7 µM | 220,000 compounds, 0.53% hits;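 active means inhibition above about 30%, limit read from the data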;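 further: 0% = p47phox with labelled peptide and 100% = labelled peptide alone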
Target sequence (P14598 whole entry, looked up): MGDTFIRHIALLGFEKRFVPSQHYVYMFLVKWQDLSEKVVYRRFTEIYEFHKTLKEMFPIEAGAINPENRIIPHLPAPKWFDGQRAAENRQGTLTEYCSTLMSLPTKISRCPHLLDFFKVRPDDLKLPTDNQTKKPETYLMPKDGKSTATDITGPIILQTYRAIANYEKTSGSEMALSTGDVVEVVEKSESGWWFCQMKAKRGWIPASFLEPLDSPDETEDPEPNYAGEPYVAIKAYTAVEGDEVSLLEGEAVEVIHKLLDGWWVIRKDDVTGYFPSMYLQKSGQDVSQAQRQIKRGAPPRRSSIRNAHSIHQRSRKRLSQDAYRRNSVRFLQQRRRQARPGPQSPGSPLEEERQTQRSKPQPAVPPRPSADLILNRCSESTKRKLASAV
Rev-erbA mod – Rev-erb alpha (human) modulation; P20393; Rev-erbα–FITC-DNA binding, fluorescence polarization, 90 min; activity, % at 10 µM; 370,000 compounds, 0.79% hits; AID 1259318;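 active means activity above about 14%, limit read from the data; passing the limit was not always enough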;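 further: 0% = DMSO wells with 35 nM protein and 100% = DMSO wells with 750 nM protein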
ZTA counter – blocks Epstein-Barr virus ZTA, an EBNA-1 counter-screen. 320,000 compounds, 0.15% hits. ZTA-DNA binding, fluorescence polarization. inhibition, % at 11 µM. P03206; in the data active means inhibition above about 33%
Target sequence (P03206 whole entry, looked up): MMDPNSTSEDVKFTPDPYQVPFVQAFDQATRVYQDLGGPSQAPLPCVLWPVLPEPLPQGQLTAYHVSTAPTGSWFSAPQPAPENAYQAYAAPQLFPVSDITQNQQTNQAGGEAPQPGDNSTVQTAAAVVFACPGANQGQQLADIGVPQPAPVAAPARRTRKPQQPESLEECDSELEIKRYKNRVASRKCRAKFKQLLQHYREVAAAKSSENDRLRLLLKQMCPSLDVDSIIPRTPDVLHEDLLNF
EBNA-1 inhibitor – blocks EBNA-1 binding to DNA; EBNA-1 DNA binding, fluorescence polarization; 300,000 compounds, 0.34% hits; inhibition, % at 14.8 µM; in the data active means inhibition above about 28%
aDG glyco act – alpha-DG glycosylation activation. Pro5-aDG cells, alpha-DG glycosylation AlphaScreen (IIH6); 0% Pro5, 100% B10-LARGE cell signal. activation, % at 10 µM. 360,000 compounds, 0.22% hits;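 active means activation of at least 8% versus controls, or a plate z-score of at least 8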;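 further: Pro5 are CHO cells carrying HIG-tagged alpha-DG that lacks glycosylation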
PG9 binder conf – PG9 antibody binding, confirmed; TR-FRET PG9 antibody binding, biochemical; inhibition, % at 6.7 µM; shares compounds with PG9 binder; 1,500 compounds, 90% hits; in the data active means inhibition above about 9%
PGV04 Ab binding – PGV04 control antibody binding, counter-screen; inhibition, % at 6.7 µM; AID 651604; TR-FRET PGV04 antibody-gp120 binding, biochemical; shares compounds with PG9 binder; 1,500 compounds, 95% hits; in the data active means inhibition above about 9.5%
PG9 bind DR – small molecules binding HIV-1 gp120 antibody PG9 | shares compounds with PG9 binder | TR-FRET PG9 antibody-gp120 binding inhibition | IC50, µM | 95 tested, under 10 active; in the data active means IC50 below about 10 µM
PGV04 binding DR – binds control antibody PGV04 in PG9 counter-screen | TR-FRET binding to control antibody PGV04 | IC50, µM | AID 651937 | shares compounds with PG9 binder | 95 compounds, 20% hits
PG126 DR counter – counter-screen for PG9 binders: binding to control antibody PG126. shares compounds with PG9 binder. TR-FRET binding to antibody PG126, counterscreen. IC50, µM. 95 compounds, 20% hits. AID 651939
Rev-erbA confirm – confirmation of modulators of human Rev-erb alpha DNA binding | shares compounds with Rev-erbA mod | Rev-erb alpha FITC-DNA binding, fluorescence polarization, 90 min | activation, % at 25 µM | 3,000 compounds, 61% hits | AID 1259319;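 active means activation at or above a set limit, or at least 3 SD above the negative control mean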;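 further: 0% = 35 nM protein with DMSO and 100% = 750 nM protein high control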
RORg counter – counter-screen for Rev-erb alpha modulators: RORgamma DNA binding; purified RORgamma protein-FITC-DNA binding, fluorescence polarization; AID 1259320; shares compounds with Rev-erbA mod; IC50, µM; 910 compounds, 8% hits;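 active means Compounds whose fitted half-maximal concentration for disrupting protein-DNA binding is below 10 micromolar; the record names Rev-erb in its text, so the target is in doubt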
Active calls of the source: *; i = inactive; nt = not tested or not shown. Unless noted, no stated cut-off is given here; in the data, active means IC50 below about 9 µM; inactive means the rest.

SMILES	PG9 binder	p47phox inh	Rev-erbA mod	ZTA counter	EBNA-1 inhibitor	aDG glyco act	PG9 binder conf	PGV04 Ab binding	Rev-erbA confirm	RORg counter	others
NS(=O)(=O)c1ccc2nc(NC(=O)c3ccc4c(c3)OCCO4)sc2c1	37*	nt	33*	1	-6	0	33*	46*	12	nt
C=CCn1c(SCC(=O)Nc2sccc2C#N)nc2sc(C)c(C)c2c1=O	11*	-36	97*	8	-16	0	26*	44*	63*	>40
CCN(CC)c1ccc(C=NNC(=O)Cc2cc(=O)[nH][nH]2)c(O)c1	nt	nt	0	nt	nt	nt	nt	nt	nt	nt
CCN(CC)CCCNC(=O)c1oc(=O)c2ccccc2c1-c1ccc(C)cc1	nt	nt	-1	nt	nt	nt	nt	nt	nt	nt
C/C=C(\C)C(=O)NCCN1C2=NC[C@@H](Cc3ccccc3)N2C[C@@H]1Cc1ccc(OC)cc1	0	nt	-3	-5	1	0	nt	nt	nt	nt
Cc1cccc(-c2cccc3c4c([nH]c23)[C@@H]2C[C@H](N(C)C(=O)Nc3ccccc3C)[C@H]([C@H](C)O)C(=O)N2CC4)c1	nt	nt	-3	nt	nt	nt	nt	nt	nt	nt
Cc1cccc(CCNS(=O)(=O)c2ccc3c(c2)oc(=O)n3C)c1	18*	-9	7	-23	-4	0	5	7	nt	nt
COc1cccc(NC(=O)CSc2nc3ncc(Br)cc3[nH]2)c1	22*	nt	104*	1	-1	0	7	11*	101*	i
O=C(O)c1cc(-c2ccc3c(c2)OCO3)nc2ccc(Br)cc12	20*	-12	0	-9	7	0	28*	34*	nt	nt
Cc1ccc(C(=O)C2=C(O)C(=O)N(Cc3cccnc3)C2c2ccc(Cl)cc2)o1 (stereo not given)	19*	nt	-1	12	3	0	27*	36*	nt	nt
CCOC(=O)c1cc2sc(C)cc2n1CC(=O)NCCc1ccccc1	55*	-14	32*	-8	-5	0	49*	53*	13	nt
CCOc1ccc(S(=O)(=O)Nc2nc3ccccc3nc2-n2ccc(=NC(=O)c3ccccc3C)cc2)cc1	40*	-77	39*	4	4	0	32*	65*	59*	>40
CCCOc1cccc(C2/C(=C(/O)c3ccc4c(c3)CC(C)O4)C(=O)C(=O)N2CCN2CCOCC2)c1 (stereo not given)	5	nt	-2	0	15	0	nt	nt	nt	nt
CCC[C@H]1[C@@H](NS(=O)(=O)c2ccccc2[N+](=O)[O-])CC[C@@]23CCCN2C(=O)CCC[C@@H]13	nt	nt	2	nt	nt	nt	nt	nt	nt	nt
N#Cc1ccccc1NC(=O)c1ccccc1OCC(=O)Nc1ccc2c(c1)oc1ccccc12	6	nt	2	8	9	0	nt	nt	nt	nt
Cc1nc(SCC(=O)Nc2ccc3c(c2)OCCO3)c2oc3ccccc3c2n1	33*	14	294*	-4	-5	0	38*	24*	302*	nt	PG9 bind DR=i;PGV04 binding DR=i;PG126 DR counter=i
COc1ccccc1N1C(=O)C2C(C(=O)c3ccccc3)=NN(c3ccc(Br)cc3)C2C1=O (stereo not given)	13*	-9	66*	-3	-5	0	17*	28*	21*	nt
Cc1c(C#N)c(N)nc2c3c(sc12)NC(=O)CC3c1ccc(Cl)cc1 (stereo not given)	18*	-20	65*	1	-1	0	16*	33*	45*	>40
CCc1ccc(S(=O)(=O)Nc2ccc(O)c3ccccc23)cc1	-2	nt	7	-5	3	2	nt	nt	nt	nt
CN(Cc1ccccc1)S(=O)(=O)c1cccc(C(=O)OCc2ccc(Oc3ccccc3)cc2)c1	nt	nt	-2	nt	nt	nt	nt	nt	nt	nt
Cc1ccc2nc(NC(=O)c3ccc4c(c3)OCO4)sc2c1	18*	-17	29*	0	6	0	21*	32*	12	nt
O=C(C1=C(O)C(=O)N(CC2CCCO2)C1c1ccccc1F)c1ccco1 (stereo not given)	9.8*	nt	-2	9	4	0	16*	20*	nt	nt
Cc1cc(C)c2c(N)c(C(=O)Nc3ccccc3Br)sc2n1	9.1*	nt	38*	-13	-1	0	23*	38*	28*	nt
COC(=O)Nc1nc(C)c(C(=O)c2ccccc2)s1	1	-6	3	-26	3	0	nt	nt	nt	nt
Cc1ccc(NC(=S)Nc2nc(CC(=O)Nc3ccccc3)cs2)cc1	16*	-12	101*	-8	5	1	11*	9.7*	91*	>40	PG9 bind DR=>67;PGV04 binding DR=i;PG126 DR counter=i
SMILES	PG9 binder	p47phox inh	Rev-erbA mod	ZTA counter	EBNA-1 inhibitor	aDG glyco act	PG9 binder conf	PGV04 Ab binding	Rev-erbA confirm	RORg counter	others
CNC(=S)Nc1sc2c(c1C(=O)OC)CCC2	-2	4	2	2	-3	0	nt	nt	nt	nt
CCN(CC)C(=O)c1ccc2c(=O)n(Cc3ccc4c(c3)OCO4)c(=S)[nH]c2c1	24*	nt	29*	2	-5	0	4	9	11	nt
Cc1cc(-n2c(SCC(=O)NCCC3=CCCCC3)nc3n[nH]c(C)c3c2=N)ccc1Cl	41*	nt	45*	-7	-2	0	46*	58*	21*	nt
O=C(CCCCn1c(=S)[nH]c2ccsc2c1=O)NCc1ccc2c(c1)OCO2	15*	-4	20*	15	-9	1	16*	28*	14	nt
COc1ccc2oc(C(=O)Nc3nnc(C)s3)c(C)c2c1	0	nt	2	8	nt	0	nt	nt	nt	nt
CC1CN(S(=O)(=O)c2ccc(C(=O)Nc3nc(-c4cc5ccccc5o4)cs3)cc2)CC(C)O1 (stereo not given)	63*	-3	64*	-2	14	5	71*	79*	12	nt
NS(=O)(=O)c1ccc(CCNC(=O)CCCCCn2c(=S)[nH]c3ccc(Br)cc3c2=O)cc1	30*	-20	41*	3	20	0	28*	26*	16	nt	PG9 bind DR=i;PGV04 binding DR=i;PG126 DR counter=i
Cc1c(N(C)C)c(=O)n(-c2ccccc2)n1C	-1	nt	-4	2	nt	0	nt	nt	nt	nt
COc1cc(OC)cc(-c2oc(=O)c3cc(OC)c(OC)cc3c2C#CCCO)c1	25*	nt	21*	nt	nt	0	36*	42*	-11	nt
COc1ccc(C(=O)C2CCN(c3ncnc4sccc34)CC2)cc1	nt	nt	0	nt	nt	nt	nt	nt	nt	nt
NC(=O)CSc1nnc(-c2ccc3c(c2)OCO3)o1	-1	-2	3	19	-7	0	nt	nt	nt	nt
